Data taken from PubChem BioAssay (NCI).
The panel holds about 83,000 compounds, 20% with a hit somewhere; the sample as a whole holds those more often.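 A percent growth of 40 corresponds to 60% growth inhibition; 0 means no net growth; -100 means all cells died. Active threshold: below 10.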 The source made the active and inactive calls.

Tests used:
Test in all cases: NCI-60 one-dose screen, 48 h (100 = growth as untreated, 0 = no growth, -100 = all killed)
Conditions in all cases: 10 µM unless noted
[1] = tested on: DU-145 prostate
[2] = tested on: K-562 leukemia
[3] = tested on: MALME-3M melanoma
[4] = tested on: MDA-MB-231 breast
[5] = tested on: RXF 393 renal
[6] = tested on: SF-268 CNS
[7] = tested on: SF-295 CNS
[8] = tested on: SF-539 CNS
[9] = tested on: UACC-257 melanoma
[10] = tested on: M14 melanoma
[11] = tested on: HCT-15 colon
[12] = tested on: HT29 colon
[13] = tested on: SNB-75 CNS
[14] = tested on: SNB-19 CNS
[15] = tested on: U251 CNS
[16] = tested on: PC-3 prostate
[17] = tested on: UACC-62 melanoma
[18] = tested on: LOX IMVI melanoma
[19] = tested on: SK-MEL-28 melanoma
[20] = tested on: SK-MEL-5 melanoma

Measured: growth

C[Se]/C=C1/C(=O)N(c2c(Cl)cccc2Cl)c2ccccc21
active: [6] 8.58% | [8] 0.963% | [9] -4.62% | [12] 7.79% | [13] -30.8% | [19] 8.1%
inactive: [1] 43.9% | [2] 20.3% | [3] 37.4% | [4] 31.1% | [5] 19.4% | [7] 38% | [10] 20.4% | [11] 45.7% | [14] 32.6% | [15] 25.1% | [16] 31.3% | [17] 27.8% | [18] 17.7%

COc1ccc(C(C#N)C(C)=O)cc1 (centres undefined)
inactive: [1] 92.6% | [2] 104% | [3] 108% | [4] 116% | [5] 111% | [6] 88.9% | [7] 107% | [8] 103% | [9] 93% | [10] 101% | [11] 95% | [12] 88.7% | [13] 82.1% | [14] 105% | [15] 106% | [16] 103% | [20] 102% | [18] 98.1% | [19] 115%

O=S(OO)c1cc(Cl)c(O)c(Cl)c1 (centres undefined)
inactive: [1] 113% | [2] 107% | [3] 115% | [4] 110% | [5] 106% | [6] 103% | [7] 94.3% | [8] 95.7% | [9] 99.6% | [10] 107% | [11] 99.2% | [12] 113% | [13] 78.5% | [14] 104% | [15] 94% | [16] 94.7% | [20] 104% | [17] 101% | [18] 96.4% | [19] 98.9%

COc1ccc(O)c2c(=O)c3c(OC)cc4c(c3oc12)[C@@H]1C=CO[C@@H]1O4
active: [17] 7.2%
inactive: [1] 21.9% | [2] 101% | [3] 62.8% | [4] 67% | [5] 61.6% | [6] 54.9% | [7] 81.6% | [8] 37.9% | [9] 89.6% | [10] 67.4% | [11] 53.3% | [12] 54.3% | [13] 38.5% | [14] 81% | [15] 73.4% | [16] 76.7% | [20] 25.9% | [18] 72.6% | [19] 98.2%

Nc1c(Cl)c(Cl)nc(C(=O)O)c1Cl
inactive: [1] 120% | [2] 83.8% | [3] 83.5% | [4] 106% | [5] 136% | [6] 111% | [7] 98.6% | [8] 84.9% | [9] 108% | [10] 104% | [11] 95% | [12] 110% | [13] 71.4% | [14] 95.1% | [15] 94.2% | [16] 84.9% | [17] 92.4% | [18] 90.7% | [19] 120%

CC1(C)S[C@H]2CC[C@H]3OC(=O)[C@@H]1N23
inactive: [1] 116% | [2] 111% | [3] 101% | [4] 121% | [5] 103% | [6] 113% | [7] 88% | [8] 104% | [9] 116% | [10] 106% | [11] 106% | [12] 106% | [13] 90.9% | [14] 101% | [15] 115% | [16] 87% | [20] 111% | [18] 103% | [19] 108%

C[C@]12CCc3sc(Nc4ccc(F)cc4F)nc3C1=CC[C@@H]1[C@@H]2CC[C@]2(C)C(=O)CC[C@@H]12
inactive: [1] 24% | [3] 69.5% | [4] 76.1% | [6] 70.7% | [7] 51% | [8] 49.6% | [9] 71.9% | [10] 57.8% | [12] 30.1% | [13] 69.4% | [14] 74.1% | [15] 40.7% | [16] 52.9% | [20] 76.9% | [19] 84.4%
active: [2] 2.15% | [5] 5.6% | [11] 7.76% | [18] -49.7%

C[C@]12CCC(=O)C[C@@H]1CC[C@@H]1[C@@H]2CC[C@]2(C)[C@@H](OC(=O)N(CCCl)N=O)CC[C@@H]12
active: [1] -53.4% | [7] -29.6% | [8] -28.5%
inactive: [2] 10.7% | [3] 57.2% | [4] 69.6% | [5] 32.7% | [6] 12.7% | [9] 57.5% | [10] 17.7% | [11] 27.9% | [12] 31.6% | [13] 39.4% | [14] 31% | [15] 16.1% | [16] 36.3% | [17] 13.5% | [18] 22.6% | [19] 63.1%

CCOC(=O)c1cncn1C(C)c1ccccc1 (centres undefined)
inactive: [1] 120% | [2] 96.7% | [3] 109% | [4] 112% | [5] 103% | [6] 113% | [7] 104% | [8] 107% | [9] 103% | [10] 103% | [11] 106% | [12] 95.1% | [13] 94.3% | [14] 106% | [15] 100% | [16] 97.9% | [17] 100% | [18] 101% | [19] 114%

O=NN1CCCCC1
inactive: [1] 107% | [2] 121% | [3] 120% | [4] 95.9% | [5] 118% | [6] 96.1% | [7] 119% | [8] 91.8% | [9] 97.8% | [10] 103% | [11] 106% | [12] 103% | [13] 82.6% | [14] 97.8% | [15] 111% | [16] 110% | [20] 106% | [18] 100%

C[C@]12CC[C@H](O)C[C@@H]1CC[C@@H]1[C@@H]2CC[C@]2(C)OC(=O)CC[C@@H]12
inactive: [1] 107% | [2] 118% | [3] 82.7% | [4] 91.1% | [5] 117% | [6] 98.7% | [7] 93.9% | [8] 95.9% | [9] 73.7% | [10] 100% | [11] 95.2% | [12] 79.6% | [13] 85.8% | [14] 96.6% | [15] 86.9% | [16] 92.5% | [20] 101% | [17] 93.5% | [18] 97.9% | [19] 105%

CCC(=O)C(CC(C)N1CCCCCC1)(c1ccccc1)c1ccccc1 (centres undefined)
inactive: [1] 102% | [2] 82.6% | [3] 93.6% | [4] 92.4% | [5] 129% | [6] 104% | [7] 89.7% | [8] 98.6% | [9] 100% | [10] 98.1% | [11] 87.2% | [12] 67.1% | [13] 115% | [14] 95.2% | [15] 100% | [16] 89.2% | [17] 94.4% | [18] 103% | [19] 94.7%

CC1=CC(=Nc2ccc(N(CCCl)CCCl)cc2)C=C(C)C1=O
inactive: [2] 17.4% | [4] 40.8% | [7] 14.9% | [9] 19.3% | [10] 29.5% | [12] 11.1% | [13] 25.3% | [14] 37.9% | [15] 17.9% | [16] 41.6% | [18] 16.9% | [19] 26.3%
active: [1] -39.4% | [3] 8.43% | [5] -80.3% | [6] -9.09% | [8] 4.45% | [11] 8.95% | [17] 6.59%

CC(=O)C(N)Cc1ccccc1 (centres undefined)
inactive: [1] 99.3% | [2] 98.8% | [3] 105% | [4] 105% | [5] 101% | [6] 105% | [7] 102% | [8] 100% | [9] 73.3% | [10] 90.1% | [11] 103% | [12] 103% | [13] 86.7% | [14] 99.3% | [15] 84.2% | [16] 83.6% | [20] 107% | [17] 92.6% | [18] 95.1% | [19] 114%

Cc1c(C)c(N)c(C)c(C)c1N
active: [1] 6.41%
inactive: [2] 97.8% | [3] 93.2% | [4] 83.2% | [5] 84.1% | [6] 91.5% | [7] 85.4% | [8] 108% | [9] 92.9% | [10] 98.7% | [11] 34.8% | [12] 25.7% | [13] 110% | [14] 82.1% | [15] 78.1% | [16] 73.6% | [20] 93% | [17] 66.3% | [18] 51.9% | [19] 106%
